Hits are enriched below; roughly 3.5% of the tested compounds scored in any of these assays.
BoNT A protease – BoNT/A light chain protease inhibitors, primary screen, biochemical, flow cytometry, MLPCN library; Botulinum neurotoxin type A light chain protease (Clostridium botulinum A str. ATCC 3502); multiplex microsphere protease substrate cleavage; inhibition, % at 10 µM; 360,000 tested, 0.17% active; AID 588499, 2011; further: plate controls were buffer without enzyme for full effect and enzyme alone for no effect
BoNT F protease – BoNT/F light chain protease inhibitors, primary screen, biochemical, flow cytometry, MLPCN library; 360,000 tested, 0.22% active; Multiplex microsphere protease cleavage assay; inhibition, % at 10 µM; Botulinum neurotoxin type F light chain protease (Clostridium botulinum); in the data active means inhibition above about 35%, passing the limit was not always enough; inconclusive means no clear call, values can overlap the other calls; further: plate controls were buffer without enzyme for full effect and enzyme alone for no effect
Autofluor counter – compound fluorescence in toxin protease inhibitor counterscreen; compound autofluorescence counterscreen, microsphere flow cytometry; stronger effect = higher value; fluorescence intensity (concentration not given with the values); 360,000 tested, 3.1% active; AID 624483; in the data active means fluorescence intensity above about 16000; inconclusive means no clear call, values can overlap the other calls
Anthrax LF prot – Bacillus anthracis LF protease inhibitors, primary screen, biochemical, multiplex microsphere, MLPCN library; Lethal factor (Bacillus anthracis), P15917; multiplex microsphere protease cleavage assay; inhibition, % at 10 µM; 360,000 tested, 0.12% active; further: plate controls were buffer without enzyme for full effect and enzyme alone for no effect
An asterisk follows results filed as active; ? = inconclusive. Unless noted, no stated cut-off is given here; in the data, active means inhibition above about 30%; inconclusive means no clear call, values can overlap the other calls; inactive means below that.

SMILES	BoNT A protease	BoNT F protease	Autofluor counter	Anthrax LF prot
CN(C(=O)CSc1nnnn1-c1ccc(O)cc1)C1CCCCC1	-2	-5	5776	1
O=C(O)C1C2C=CC(C2)C1C(=O)NCCCn1ccnc1 (stereo unspecified)	0	0	22134*	-2
Cc1onc(-c2ccccc2Cl)c1C(=O)NC(=S)Nc1ccc(C(C)C)cc1	0	-4	5275	-6
O=C(NCc1ccncc1)/C(=C/c1cccc([N+](=O)[O-])c1)NC(=O)c1ccccc1	4	38*	4033	5
CC1(C(=O)NS(=O)(=O)c2ccccc2C(F)(F)F)CCN1C(=O)CCc1cccs1 (stereo unspecified)	0	4	3605	4
Cc1cccc(CN(C)CCc2ccccn2)c1	-2	-5	16809*	1
CCOc1ccc(-c2cc(C(=O)NCCCn3ccnc3)c3ccccc3n2)cc1	-1	-1	4109	-4
COc1cc(OC)cc(C2=Cc3ccccc3C(CC(=O)c3ccco3)N2c2ccc(-c3cccnc3)cc2)c1 (stereo unspecified)	11	11	5346	15
COc1cc(CCN(C(=O)c2cccc(S(C)(=O)=O)c2)C(CCc2ccccc2)c2nc3ccccc3[nH]2)cc(OC)c1 (stereo unspecified)	0	1	5742	0
CCC(CO)[n+]1c(C)cc(/C=C2\Sc3ccccc3N2Cc2ccccc2)cc1C (stereo unspecified)	40*	4	10304	36*
Cc1ccc(-n2c(O)c(C=Nc3ccc4c(c3)OCO4)c3ccccc3c2=O)cc1C	1	-4	22790*	-5
Cc1ccc(/C(O)=C2\C(=O)C(=O)N(CCCN3CCOCC3)C2c2ccccc2F)cc1 (stereo unspecified)	0	0	2882	-1
CCN1C(=O)[C@H]2[C@@H](c3ccc(C(F)(F)F)cc3)N[C@]3(CCCN(CC4CCCCC4)C3=O)[C@H]2C1=O	0	-1	3879	-7
CN1CCc2c(sc3nc(SCC(N)=O)n(-c4ccccc4)c(=O)c23)C1	1	3	?	-8
Cc1cc2n(n1)C(c1cn(-c3ccccc3)nc1C)Nc1ccccc1-2 (stereo unspecified)	?	-1	22907*	-1
CCOC(=O)c1ccc(NC(=S)N2CCN(S(C)(=O)=O)CC2)cc1	-1	-1	16800*	-3
Cc1cccnc1NC(=O)Nc1ccccc1	-1	-4	5425	-10
C=CCNC(=O)c1cc2sccc2n1C	0	5	3518	0
Nc1ccn(C2C=CC(CO)O2)c(=O)n1 (stereo unspecified)	0	0	5816	2
COc1ccc(/C=C2\SC(=S)N(CCC(=O)Nc3ccc(C(=O)O)cc3)C2=O)cc1	1	?	3767	-4
COc1ccc(NC(=O)COc2ccccc2C(=O)NCC(c2ccccc2)N(C)C)cc1Cl (stereo unspecified)	0	4	4003	5
CCc1ccc(S(=O)(=O)NCc2ccc(C(=O)NCCN(Cc3ccccc3)C(C)C)cc2)cc1	0	-4	3622	-1
CCN(CC(=O)Nc1c(F)cccc1F)C(=O)CSCc1ccc(C)cc1	-1	-3	2848	-7
CC(=O)c1sc(NC(=O)C=C(C)C)nc1C	-2	-3	17371*	-5
CC(Oc1ccccc1Cl)C(=O)/C=C/N(C)C (stereo unspecified)	4	5	20970*	0
SMILES	BoNT A protease	BoNT F protease	Autofluor counter	Anthrax LF prot
C/C(CC(=O)Nc1cccc2c1CCCC2)=N\NC(=O)c1ccccc1N	?	-4	24027*	-3
COC(=O)/C(=C/c1c[nH]c2ccccc12)NC(C)=O	0	0	2138	0
COc1ccc(CN2CCN(CC(=O)Nc3ccccc3C(=O)NC3CC3)CC2)cc1F	-68	?	19106*	-16
O=C(Cn1nc(-c2ccccc2)ccc1=O)NCCN1CCN(Cc2ccccc2)CC1	-1	-4	6531	-9
N#CCc1ccc(-c2cccc3nccn23)cc1	0	-8	4020	-7
CCOc1ccc(/C(O)=C2/C(=O)C(=O)N(CCOCCO)C2c2ccccn2)cc1 (stereo unspecified)	-2	-3	22618*	-8
NC(=O)C1(N2CCCCC2)CCN(Cc2ccc(Br)cc2)CC1	?	?	4483	-5
Cc1cnc(NC(=O)CSc2nnc(Cc3ccccc3)n2C)s1	-4	-5	21335*	-1
CS(=O)(=O)c1ccc(C(=O)NC2CCOC2=O)cc1 (stereo unspecified)	?	-6	21657*	-5
O=C(c1cccnc1)N1CCc2ccccc21	8	10	20167*	-6
COc1ccccc1CNC(=O)CCn1c(=O)[nH]c2ccsc2c1=O	?	-8	21437*	0
COC(=O)c1cc(NC(=O)CN(c2ccc3c(c2)OCO3)S(C)(=O)=O)ccc1Cl	0	-1	3407	-3
O=C(Nc1nc2ccccc2s1)c1ccccc1	-1	0	4130	-4
COc1ccc(C(=O)c2[nH]c(N)c(C(=O)NCCc3c[nH]c4ccccc34)c2-c2ccc(Cl)c(F)c2)cc1	0	6	4202	-5
CCCCC(=O)NC(NC(=S)N1CCOCC1)C(Cl)(Cl)Cl (stereo unspecified)	?	2	23068*	-2
CCC1(c2ccc(F)cc2)NC(=O)N(CC(=O)N2CC(=O)Nc3ccccc32)C1=O (stereo unspecified)	2	7	5072	0
COc1ccccc1NC(=O)C1=C(C)Nc2nnnn2C1c1cc(Br)ccc1OC (stereo unspecified)	-4	-5	23731*	-2
O=C(NCCc1ccccc1)c1ccc(-n2cnnn2)cc1	?	-5	16633*	-2
COc1ccc(F)cc1S(=O)(=O)NC1CCCC1	-2	-2	20620*	0
CCCCn1c(O)c(C(CC)=NCc2ccc(F)cc2)c(=O)[nH]c1=O	1	-2	?	-22
Cc1ccc(-n2c(O)c(/C=C3/C(c4ccccc4)=Nc4ccccc43)c(=O)[nH]c2=O)cc1	0	-9	2108	1
CCC(C)NC(=O)COC(=O)c1cc([N+](=O)[O-])ccc1Sc1nc(C)cs1 (stereo unspecified)	0	4	2864	1
CCC1Cc2[nH][nH]c(=O)c2C(CC)O1 (stereo unspecified)	0	6	6391	3
Cc1onc(-c2ccccc2Cl)c1C(=O)Nc1ccc(OCC(=O)N2CCOCC2)cc1	0	-2	16183*	-1
CC(NC(=O)C1CCCN(C(=O)N(C)C)C1)c1ccccc1 (stereo unspecified)	0	-2	20508*	-2
CCN1CCN(CC(O)COC(C)C)CC1 (stereo unspecified)	0	-1	20191*	-2
CC1=C(C(=O)N(C(C)C)C(C)C)CC(CC(=O)NCc2ccco2)C(=O)N1CCC1=CCCCC1 (stereo unspecified)	1	1	5154	-7

Screens: PubChem, NMMLSC
